Data on 34 molecules can be found in PubChem BioAssay AID2766 (Sanford-Burnham Center for Chemical Genomics, 2010).

Each structure is given as a SMILES string. The list shows a part of the results. Values without a mark were called inactive. Calls of active or inactive are those of the source. No stated cut-off is given here; in the data, active means inhibition above about 50%; inactive means the rest.

The target of the assay is Apelin receptor (Homo sapiens) (UniProt P35414). The assay can be described thus: apelin receptor inhibitors, beta-arrestin readout – cell-based, luminescence, single concentration, uHTS hits, confirmation (AID 2766). Particulars: APJ beta-arrestin recruitment, antagonist mode, at 20 µM, stronger effect = higher value.
Sequence of Apelin receptor (Homo sapiens) (P35414 whole entry, looked up): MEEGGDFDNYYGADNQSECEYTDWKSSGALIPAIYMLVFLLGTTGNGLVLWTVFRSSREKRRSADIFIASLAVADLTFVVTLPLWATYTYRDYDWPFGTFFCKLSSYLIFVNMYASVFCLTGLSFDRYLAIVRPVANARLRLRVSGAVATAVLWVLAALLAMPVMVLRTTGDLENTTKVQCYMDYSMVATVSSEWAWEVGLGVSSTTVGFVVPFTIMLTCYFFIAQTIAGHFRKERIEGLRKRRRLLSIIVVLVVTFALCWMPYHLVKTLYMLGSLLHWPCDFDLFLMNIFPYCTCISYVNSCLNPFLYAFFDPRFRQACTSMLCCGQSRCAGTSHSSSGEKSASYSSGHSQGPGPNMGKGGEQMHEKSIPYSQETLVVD
What is called inhibition is the drop in the measured response relative to a control, in per cent. Take `COc1cc(/C=N\NC(=O)CNC(=O)c2cccc([N+](=O)[O-])c2)ccc1O`: the inhibition is 2.71%.
The same measure for `COc1ccc(CS(=O)/C(Cl)=C(/Cl)C(=O)Nc2ccc(OC)nc2)cc1` (centres undefined): 100% (active); for `O=[N+]([O-])c1c(NCCO)cc(Sc2nc3ccccc3s2)c2nonc12`: 105% (active).
As for `O=C(CCl)NNc1cccc(Cl)n1`, the inhibition is 145% (active).
On to `O=C1Nc2ccc([N+](=O)[O-])cc2C1=Nc1cccc(CO)c1`, for which the inhibition was 72.5% (active).
With `Cc1cccc(-n2c(O)c(C=Nc3ccccc3N)c(=O)[nH]c2=O)c1`, the inhibition is 8.93%.
As for `O=C(CCc1nc2ccccc2c(=O)[nH]1)OCC(=O)c1cccc(Cl)c1`, the figure is 37.2%; as for `CC(=O)Nc1ccc(NC(=O)c2sc3nc4c(c(-c5ccc(C)cc5)c3c2N)CCC4)cc1`, 5.53%; as for `CCc1ccc2c(c1)C1(NN=C(c3ccccc3)S1)C(=O)N2` (centres undefined), 42.9%.
As for `O=[N+]([O-])c1cc(Cl)cc(/C=N/NC(=S)Nc2cc(S(=O)(=O)N3CCOCC3)ccc2Cl)c1O`, the figure is 62.4% (active).
For the molecule `CN(C)S(=O)(=O)c1cccc(NC(=S)N/N=C/C(=O)c2ccccc2)c1`, the inhibition was 52.4% (active).
As for `COc1ccc(NC(=O)/C(Cl)=C(/Cl)S(=O)Cc2ccc(C)cc2)cn1` (centres undefined), the figure is 106% (active); as for `COC(=O)c1ccc(NCC(=O)c2ccccc2)cc1`, 63.5% (active); as for `O=C(CSc1cccc2cccnc12)N/N=C/c1cccnc1`, 43.5%.
Turning to `CC(=O)/C(=N\Nc1ccc(Cl)cc1Cl)Sc1cccc2cccnc12`, the inhibition is 78% (active).
The same measure for `Cc1csc(NC(=S)Nc2cccc(Cl)c2)n1`: 55.8% (active).
Turning to `COc1cccc2sc(Nc3nc(C)c(C(C)=O)s3)nc12`, the inhibition is 94% (active).
The same measure for `CC(=O)C1=C(O)C(=O)N(c2ccc(S(N)(=O)=O)cc2)C1c1ccccc1F` (centres undefined): 43.9%; for `O=[N+]([O-])c1ccccc1S(=O)(=O)Nc1cccc2cccnc12`: 4.57%; for `Cc1cc(/C=N/Nc2ccc([N+](=O)[O-])cn2)c(C)n1-c1cccc(C(=O)O)c1`: 75.3% (active).
In the case of `CC1CC2=C(CC1/C=N/NC(N)=S)C(C)(C)CCC2` (centres undefined), the inhibition was 103% (active).
The same measure for `CN1/C(=c2/s/c(=C3/C(=O)N(c4ccccc4)NC3=Nc3ccccc3)n(C)c2=O)C(C)(C)c2ccccc21`: 55.3% (active); for `CSCCC(NC(=O)COc1ccccc1)C(=O)OCC(=O)c1cc2ccccc2o1` (centres undefined): 87.8% (active); for `Oc1ccc(N=Nc2nccs2)c(O)c1`: 79.8% (active).
Regarding `S=C(NNC(=S)NC1CC2CCC1C2)NC1CC2C=CC1C2` (centres undefined), the inhibition was 49.1%.
The same measure for `Cc1cccc2cc3c(N)c(C(=O)N4CCCc5ccccc54)sc3nc12`: 47.9%; for `COc1cc(/C=C2/SC(=S)N(Cc3ccccc3)C2=O)cc(OC)c1O`: 94.7% (active); for `CC(CN1CCOCC1)OC(=O)c1ccc(C(C)(C)C)cc1` (centres undefined): 26.5%.
The same measure for `CCOC(=O)c1cnc(Nc2nc3ccccc3o2)nc1CSC(=S)N1CCCCC1`: -22.6%.
As for `COc1cc(/C=C(\C#N)c2nc3c(s2)CC(C)CC3)ccc1O` (centres undefined), the figure is 44.7%; as for `O=c1ccc2c(-c3ccccc3S(=O)(=O)O)c3ccc(O)c(O)c3oc-2c1O`, 69.9% (active).
Regarding `O=C1Nc2ccc(Br)cc2/C1=N/N=C/C1=C(N2CCOCC2)C(=C\c2ccccc2)/CC1`, the inhibition was 75.1% (active).
As for `CC(C)OC(=O)CN1C(=O)C(=O)c2ccccc21`, the figure is 158% (active).
The same measure for `COc1cc(NS(=O)(=O)c2ccc3ccccc3c2)c2ncccc2c1`: -7.35%.
